Source: PubChem
The list is not random: actives were taken first. Their share in the collection is about 9.9%.
IL1B secr inh: qHTS for Inhibitors of Inflammasome Signaling: IL-1-beta AlphaLISA Primary Screen | AID 743279, 2014 | THP-1 LPS/ATP IL-1B secretion, AlphaLISA, 16 h; hits give low values | activity change, % at 57.5 µM | hit rate 4.7% among 360,000; in the data active = activity change below about -50%; inconclusive = mostly about -30% to -49%
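Secreted IL-1B measured by AlphaLISA bead assay after 16 h compound exposure of THP-1 cells; compounds (final up to 57.5 uM) added 1 h before LPS (250 ng/mL) and ATP (1.25 mM) stimulation; lower signal means less secretion.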
KB-V1 cytotox: qHTS assay for MDR1-selective chemotherapeutics: Primary screen using the drug-selected MDR subline cells KB-V1 | KB-V1 MDR cells viability, CellTiter-Glo, 72 h | Potency, µM (series often up to 46.1 µM), most hits filed as cytotoxic | hit rate 3.4% among 400,000; also: nearly all actives have a fitted effect of over 60% in size
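KB-V1 cells (P-gp-expressing MDR subline of KB-3-1) in phenol-red-free DMEM with 10% FBS were exposed to library compounds over a concentration series for 72 h at 37 degrees C. Viability read by CellTiter-Glo luminescence; concentration-effect curves fitted after normalization.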
SW480 rereplic: A quantitative high throughput screen for small molecules that induce DNA re-replication in SW480 colon adenocarcinoma cells; SW480 DNA re-replication, Hoechst DNA content imaging, 48 h; Potency, µM (titrated, usually from 46.1 µM), usual class: activators; hit rate 1.8% among 340,000; also: nearly all actives have a fitted effect of over 55% in size
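Image-based read-out: total Hoechst fluorescence of nuclei (405 nm excitation, 500-530 nm emission), with hits raising the fraction of high-intensity nuclei. SW480 colon cells incubated 48 hr with compounds at 37 C.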
KB-3-1 tox: qHTS assay for MDR1-selective chemotherapeutics: Primary screen using the parental adenocarcinoma cell KB-3-1 | KB-3-1 viability, CellTiter-Glo ATP luminescence, 72 h | Potency, µM (top dose mostly 46.1 µM), hits mostly cytotoxic | hit rate 1.4% among 400,000 | AID 1347075, 2019; also: nearly all actives have a fitted effect of over 60% in size
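Cells are dispensed, compounds pinned in, plates held at 37 °C for 72 h, then CellTiter-Glo is added and luminescence read after 10 minutes. Cell line: parental KB-3-1 in phenol-red-free DMEM, 10% FBS.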
MCF10A rereplic: A quantitative high throughput screen for small molecules that induce DNA re-replication in MCF 10a normal breast cells. MCF 10A DNA re-replication, Hoechst nuclear intensity, 48 h. hit rate 2.9% among 350,000. Potency, µM (highest dose often 46.1 µM), hits mostly activators; also: nearly all actives have a fitted effect of over 50% in size
Each line names hits and unclear results; the compound was inactive in the other large screens. Unless noted, calls follow the shape of the dose curve; as a rule, active = well fitted curve in the direction sought with a large enough effect; inconclusive = small, poorly fitted or top-dose-only effect, or another doubt; inactive = no such curve, though single readings can be large; an effect the other way counts as inactive or inconclusive.

COc1ccc(NC(=O)NC2CCCCC2C)cc1 (stereo unspecified)	none
Cc1c(P(=S)(c2ccccc2)c2ccccc2)[n+]2ccccc2n1C/C=C/c1ccccc1	KB-3-1 tox 10µM (no result: IL1B secr inh, SW480 rereplic, MCF10A rereplic)
COc1cccc(Cn2c(=O)sc3ccccc3c2=O)c1	SW480 rereplic inconclusive
CC(C(=O)NC1CCCC1)N(C(=O)Cn1nnc(-c2ccc(F)cc2)n1)c1ccccc1F (stereo unspecified)	IL1B secr inh -65.8, KB-V1 cytotox inconclusive
O=C(O)c1cncc(C#CCC2CCCCC2)c1	none
CCN(CCO)CC1CCCC2CCCCC21 (stereo unspecified)	none (no result: SW480 rereplic, MCF10A rereplic)
Cc1cc(OCC(=O)Nc2ccc(Br)cc2)cc2c1C(=O)CC(C)(C)O2	IL1B secr inh -81.3, SW480 rereplic inconclusive, MCF10A rereplic inconclusive
COc1ccc(/C=C/C(=O)NCc2ccccn2)cc1OC	IL1B secr inh -73
Cn1c(=O)c2c(nc(NCCOc3ccc(C(C)(C)C)cc3)n2C)n(C)c1=O	MCF10A rereplic 16µM
CC(C)(C)c1ccc(C(=O)Nc2ccc(C(=O)N3CCOCC3)cc2)cc1	IL1B secr inh -85 (no result: KB-V1 cytotox, KB-3-1 tox)
Cc1ccc2nc(NC(=O)c3ccc(OCC4CCCO4)cc3)sc2c1 (stereo unspecified)	IL1B secr inh -109.9, KB-V1 cytotox inconclusive, KB-3-1 tox inconclusive
COC(=O)[C@@]12C[C@@H](CC(=O)N3CCN(C(=O)c4ccco4)CC3)C(=O)N(CCc3ccc(OC)c(OC)c3)C1=CCC(C)(C)C2	IL1B secr inh -51 (no result: SW480 rereplic, MCF10A rereplic)
CCC12CN(C(=O)c3ccc(C)cc3)CC(CC)(CN(C(=O)c3ccc(C)cc3)C1)C2=O	KB-V1 cytotox 5.2µM, SW480 rereplic inconclusive
O=C1C(C2=NC(C(=O)O)C3C(=O)N(c4ccccc4)C(=O)C23)=C(O)c2ccccc21 (stereo unspecified)	none
NC(=O)COc1cc2oc(=O)c3c(c2cc1Cl)CCCC3	KB-V1 cytotox 8.2µM
c1ccc2c(c1)nnn2Cc1nnc2sc(-c3ccncc3)nn12	none
COc1cccc(C2c3[nH]c4ccccc4c3C[C@H]3C(=O)N(C4CCN(Cc5ccccc5)CC4)CC(=O)N23)c1 (stereo partly specified)	IL1B secr inh -57.9, KB-V1 cytotox inconclusive, SW480 rereplic inconclusive, KB-3-1 tox inconclusive
COc1ccc(Oc2c(Cl)cnn(-c3ccc(F)cc3)c2=O)cc1	IL1B secr inh -112, SW480 rereplic inconclusive, KB-3-1 tox inconclusive
COc1cc(-c2ccc3cc(OC)c(OC)c(OC)c3c2)cc(OC)c1OC	KB-V1 cytotox inconclusive (no result: SW480 rereplic, MCF10A rereplic)
CCCCOc1cccc(/C=N/NC(=O)c2csc(C)c2C)c1	IL1B secr inh inconclusive, MCF10A rereplic inconclusive
CC(C)c1cc(C(=O)N2CCCC(C(=O)c3ccc4ccccc4c3)C2)on1 (stereo unspecified)	IL1B secr inh -89, MCF10A rereplic inconclusive
Cc1ccc2sc(N3CCN(CCNC(=O)c4ccco4)CC3)nc2c1C	none
Cc1ccc(S(=O)(=O)NCc2cccnc2)cc1C(=O)NC1CCCCC1	MCF10A rereplic inconclusive
Cc1onc(-c2ccccc2)c1C(=O)N(CC(C)C)c1c(N)n(CC(C)C)c(=O)[nH]c1=O	KB-V1 cytotox inconclusive
COc1ccccc1-c1cc(C(=O)N/N=C/c2sccc2C)c2ccccc2n1	KB-3-1 tox inconclusive, MCF10A rereplic inconclusive
CC(=O)Nc1sc(N/N=C/c2ccc(C)cc2)nc1-c1ccc(C)cc1	none
COc1ccc(CCC(=O)Nc2cccc(S(=O)(=O)N3CCCCCC3)c2)cc1OC	none
O=C1/C(=C\c2cccc(O)c2O)SC(=S)N1Cc1ccccc1	IL1B secr inh -98, KB-V1 cytotox inconclusive, SW480 rereplic 18µM, KB-3-1 tox inconclusive, MCF10A rereplic inconclusive
CCCCCCCCN1C(=O)[C@H](CC(=O)N2CCN(C(=O)c3ccco3)CC2)C[C@@]2(C(=O)OC)CC(C)(C)CC=C12	IL1B secr inh -51, KB-V1 cytotox inconclusive (no result: SW480 rereplic, MCF10A rereplic)
CCN(c1cccc(C)c1)c1nc2ccsc2c(=O)s1	none
O=C(CN1CCN(c2ccc(O)cc2)CC1)Nc1cc(S(=O)(=O)N2CCCC2)ccc1Cl	SW480 rereplic inconclusive
CCN1CCN(c2nc3c(c(=O)[nH]c(=O)n3C)n2Cc2ccccc2F)CC1	MCF10A rereplic inconclusive
COC(=O)c1ccc(OCCOCCOc2cccc3ccc(C)nc23)cc1	KB-V1 cytotox 15µM
CCc1nc2ccc(C(=O)N3CCN(C(=O)c4ccco4)CC3)cn2c1N(C)Cc1cccs1	none (no result: SW480 rereplic, MCF10A rereplic)
Cc1ccccc1N(CC(=O)N/N=C/c1cc(Br)c(C)o1)S(C)(=O)=O	KB-V1 cytotox inconclusive
CCOC(=O)N1CCN(C2CCCN(C(=O)c3cccc(Cl)c3)C2)CC1 (stereo unspecified)	none
COc1ccc(C2CC(c3ccccc3Br)=NN2c2ccc(S(N)(=O)=O)cc2)cc1 (stereo unspecified)	SW480 rereplic 3.66µM, MCF10A rereplic inconclusive
CCCCNC(=O)c1sc(=S)n(-c2ccccc2OC)c1N	KB-V1 cytotox 21µM
Cc1cccc2sc(NNC(=O)C3COc4ccccc4O3)nc12 (stereo unspecified)	none
CC1(C)CC(NC(=O)c2sc3cc(Cl)ccc3c2Cl)CC(C)(C)N1	IL1B secr inh -73, KB-V1 cytotox 18µM, SW480 rereplic inconclusive, KB-3-1 tox inconclusive
N#CC1=C(N)N2C(=C(C#N)C1c1ccc(Br)cc1)Nc1ccccc12 (stereo unspecified)	IL1B secr inh inconclusive, SW480 rereplic 16µM, MCF10A rereplic 2.1µM
CCOC(=O)c1c(C)oc2c1c(C=NCc1ccccn1)c(O)c1ccccc12	IL1B secr inh -94, KB-V1 cytotox inconclusive, SW480 rereplic inconclusive, KB-3-1 tox inconclusive, MCF10A rereplic 12µM
COc1ccc(NC(=O)c2sc(=O)n(Cc3ccccc3C#N)c2C)cc1OC	KB-V1 cytotox 5.8µM, KB-3-1 tox inconclusive (no result: SW480 rereplic, MCF10A rereplic)
O=C(c1ccc2c(=O)n(Cc3ccc(Cl)cc3)c(=S)[nH]c2c1)N1CCCC1	MCF10A rereplic inconclusive
Cc1cc(OCC(=O)Nc2ccncc2)cc(C)c1Br	IL1B secr inh -50.3, KB-V1 cytotox inconclusive, KB-3-1 tox inconclusive
Cc1ccc(Cl)cc1N1CCN(C(=O)CSc2cc(=O)n(C)c3ccccc23)CC1	none (no result: IL1B secr inh, SW480 rereplic, MCF10A rereplic)
O=C(Nc1ccc(F)cc1F)C1CCN(C(=O)c2cnn(-c3ccccc3)c2-n2cccc2)CC1	none (no result: IL1B secr inh, SW480 rereplic, MCF10A rereplic)
